Compound activity as filed in PubChem BioAssay.
SARS PLpro yeast – SARS-CoV PLP inhibition in yeast | Potency, µM (series often up to 32.9 µM), for inactives: top-dose activity, positive = growth rescue, usual class: activators | 0.19% of 330,000 active | AID 485353 | S. cerevisiae expressing SARS-CoV PLpro, growth rescue; note: potency is the fitted concentration of half-maximal effect; 0% is about no effect; nearly all actives have a fitted effect of over 55% in size
LmPK inh – inhibitors of Leishmania mexicana pyruvate kinase | Q27686 | purified LmPK, Kinase-Glo ATP luminescence, 1 h | Potency, µM (highest dose often 57.5 µM), for inactives: top-dose activity change, negative = inhibition, most hits filed as inhibitors | 0.37% of 290,000 active | AID 1721; active = well fitted curve in the direction sought with a large enough effect; inconclusive = small, poorly fitted or top-dose-only effect, or another doubt; inactive = no such curve, though single readings can be large; an effect the other way counts as inactive or inconclusive; note: potency is the fitted concentration of half-maximal effect; % is set by controls: 0 for no effect and ±100 for the full control effect
Target sequence (Q27686 whole entry, looked up): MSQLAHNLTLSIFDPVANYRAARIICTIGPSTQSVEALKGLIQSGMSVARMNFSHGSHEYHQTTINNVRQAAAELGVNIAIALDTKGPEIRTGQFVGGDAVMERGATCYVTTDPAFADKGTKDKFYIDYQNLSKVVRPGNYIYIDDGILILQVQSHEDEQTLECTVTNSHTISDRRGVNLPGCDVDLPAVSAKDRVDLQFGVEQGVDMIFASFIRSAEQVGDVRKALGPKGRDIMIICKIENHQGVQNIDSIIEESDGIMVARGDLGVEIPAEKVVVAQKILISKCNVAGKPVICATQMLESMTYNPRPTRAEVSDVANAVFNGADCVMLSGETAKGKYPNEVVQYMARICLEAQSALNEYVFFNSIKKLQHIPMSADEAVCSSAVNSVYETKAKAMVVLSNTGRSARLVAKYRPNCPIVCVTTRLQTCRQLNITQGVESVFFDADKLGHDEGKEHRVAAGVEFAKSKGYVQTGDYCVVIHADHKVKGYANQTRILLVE
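Purified LmPK (0.1 nM) converted ADP (0.1 mM) to ATP with PEP (0.5 mM) in imidazole buffer pH 7.2 with KCl and MgCl2, 1 h at room temperature. ATP was read by Kinase-Glo luminescence; data normalized to uninhibited and no-enzyme controls.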
NS1 inh – blocks influenza NS1 protein function | AID 2326 | 0.4% of 270,000 active | Potency, µM (titrated, usually from 46.1 µM), for inactives: at the top dose activity, positive = more growth; note: potency is the fitted concentration of half-maximal effect; actives are rising curves; nearly all actives have a fitted effect of over 50% in size
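Read-out: OD600 growth recovery of NS1-expressing budding yeast. Cells grown overnight at 30C in -URA glucose medium, washed, resuspended and diluted 1:100 in 2% galactose assay medium, pH 6.0. Same strain lacking NS1 served as positive control.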
TbPYK inhibitor – blocks Trypanosoma brucei pyruvate kinase | TbPYK enzyme, Kinase-Glo Plus ATP luminescence, 45 min | Q57TT1 | 0.12% of 410,000 active | Potency, µM (doses to about 76.8 µM), inactives show at the highest dose activity, negative = inhibition, actives largely listed as inhibitors | AID 624173; active = well fitted curve in the direction sought with a large enough effect; inconclusive = small, poorly fitted or top-dose-only effect, or another doubt; inactive = no such curve, though single readings can be large; an effect the other way counts as inactive or inconclusive; note: potency is the fitted concentration of half-maximal effect; % is set by controls: 0 for no effect and ±100 for the full control effect; nearly all actives have a fitted effect of over 50% in size
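Enzyme and substrate buffer are dispensed first and compound is pin-transferred. ADP at 130 uM final then starts the reaction, which runs 45 min at room temperature. Detection reagent is added for 10 min before luminescence is imaged.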
Shiga inhibitor – blocks Shiga toxin action in Vero cells | Vero cells, Shiga toxin protein synthesis inhibition reporter | inhibition, % at 38.7 µM | 9.2% of 290,000 active | AID 2315; in the data active = inhibition mostly above about 28%, no sharp cut-off; inactive = mostly below about 43%; note: 0% is about no effect
Cycloheximide cs – affects cycloheximide protein synthesis inhibition readout, counter-screen | max response, % | AID 2314 | cell reporter, cycloheximide protein synthesis inhibition counterscreen | 12% of 300,000 active; in the data active = max response mostly above about 13%, no sharp cut-off; inactive = mostly below about 14%; note: read at 38.3 µM for the half of the compounds with a filed dose; 0% is about no effect
* hit, by the source's call; ? = inconclusive; . = not tested or not shown; + = active, no number; [ ] = dose if it differs, or a comment. Many of the other results were omitted from the sample, so hits are more common in it than they were. Unless noted, calls come from the whole dose curve.

SMILES	SARS PLpro yeast	LmPK inh	NS1 inh	TbPYK inhibitor	Shiga inhibitor	Cycloheximide cs
COC(=O)C(Cc1ccc(OC(=O)c2ccccc2C)cc1)N1Cc2ccccc2C1=O (centres undefined)	-6%	-6%	11%	8%	+	33*
CCOc1ccc(NCc2cccn2-c2nnc(N3CCC(C(=O)NCCCN4CCCCC4)CC3)s2)cc1	-4%	8%	-4%	5%	23*	17*
CCOC(=O)C1=C(COC(=O)C(CC)c2ccccc2)NC(=O)NC1C (centres undefined)	0%	.	.	2%	.	.
COc1cc(C2N(c3ccccc3)CCN2c2ccccc2)cc(OC)c1OC	7%	-2%	-16%	-15%	61	13*
S=C(NCCc1ccccc1)NCc1cccs1	12%	2%	-17%	1%	+	54*
O=C(Nc1ccc(NC(=O)c2cccs2)cc1)c1ccc2c(c1)OCO2	-2%	4%	-76%	-2%	15	-2
CC1CCCCC1NC(=O)/C=C/c1nc2ccccc2s1 (centres undefined)	-4%	1%	-20%	-5%	76	30*
COC(=O)c1[nH]c(C)c(/C(O)=C2\C(=O)C(=O)N(CCN3CCOCC3)C2c2cccs2)c1C (centres undefined)	0%	6%	-5%	4%	-14	-4
CS(=O)(=O)Oc1ccc2c(c1)O/C(=C\C=C\c1ccccc1)C2=O	-2%	2%	-33%	1%	36*	15*
COc1cc(/C=C/C(=O)O)cc(S(=O)(=O)N2CCCc3ccccc32)c1OC	-1%	4%	5%	-16%	13	12*
OCCN(/C=N/c1nc(-c2ccc(Br)cc2)cs1)CCO	-43%	3%	-113%	28%	64*	30*
COc1cc(NC(=O)c2cc3ccccc3cc2OC)ccc1NC(=O)c1cccs1	-3%	-5%	0%	3%	-3	1
O=C(O)CC1=C(O)C(=O)N(c2ccccc2)C1c1ccccc1 (centres undefined)	1%	-4%	?	-4%	9	8
Cc1c(Cl)cccc1NC(=O)c1ccc2c(c1)CCCN2S(C)(=O)=O	.	.	.	0%	.	.
COc1ccc(-c2ccc(NS(=O)(=O)c3cc(C)c(C)cc3C)cc2)nn1	.	.	.	1%	.	.
Cc1ccc(-c2noc(CN(C)C(=O)c3ccoc3C)n2)cc1	-8%	-9%	-17%	-1%	88*	19*
COc1cccc(NC(=O)Cc2csc(COc3cccc(C)c3)n2)c1	.	.	.	-1%	.	.
Cn1c(O)c(C=Nc2ccc(Br)cc2)c(=O)n(C)c1=O	4%	-6%	26%	-3%	-11	-1
CCN(CC)c1ccc(/C=N/Nc2ccccc2)c(O)c1	-5%	-1%	19%	2%	29	23*
Cc1ccccc1S(=O)(=O)N1CCN(C)CC1	-9%	-3%	-1%	-2%	-4	-2
Cc1cn(CC(=O)NCc2ccc(N(C)C)cc2)c(=O)[nH]c1=O	.	.	.	-1%	.	.
Clc1ccc(-c2nc(-c3cnccn3)no2)cc1	2%	7.9µM*	-2%	-12%	59*	30*
Cc1ccnc(NC(c2ccccc2O)c2oc(CO)cc(=O)c2O)c1 (centres undefined)	?	22%	2%	-6%	16	-3
CC1(Oc2cccc(F)c2)CCN(Cc2csc3ccccc23)C1 (centres undefined)	.	.	.	0%	.	.
O=C(COC(=O)c1cccs1)c1ccc2c(c1)OCCO2	-28%	13µM*	-117%	?	-14	-2
SMILES	SARS PLpro yeast	LmPK inh	NS1 inh	TbPYK inhibitor	Shiga inhibitor	Cycloheximide cs
Cc1ccc(CNC(=O)NCc2ccccc2)cc1	0%	1%	.	1%	149*	26*
O=C(CNC(=O)c1cccc(F)c1)N/N=C/c1cccc([N+](=O)[O-])c1	16%	-2%	12%	2%	-4	-1
CCOC(=O)C1(Cc2cccc(Cl)c2)CCCN(C(=O)c2cc(C(C)C)nn2C)C1 (centres undefined)	-3%	-10%	-39%	-2%	35	32*
COc1ccc(NC(=O)Nc2ccncc2)c(OC)c1	-1%	-1%	3%	-4%	-15	-3
O=C(CSc1nnc2ccccn12)N1CCc2ccccc2C1	5%	-7%	-12%	-3%	136*	29*
O=C1Nc2ccccc2C1=Nc1cccc2ncccc12	.	.	-1%	.	.	.
C/C(CC(=O)Nc1ccc(N(C)C)cc1)=N\NC(=O)c1ccc([N+](=O)[O-])cc1Cl	-3%	1%	9%	-7%	27	18
COCCCN=C1NN=C(c2cc(C)n(-c3ccccc3F)c2C)CS1	-4%	-4%	.	-18%	50	19
CSc1nnc(NC(=O)c2ccc(S(=O)(=O)N(C)C)cc2)s1	-3%	?	.	-25%	28*	25*
COc1ccc(CNC(=S)N/N=C/c2ccc(OC)c(OC)c2)cc1	0%	1%	4%	2%	17	21*
O=C(CCOc1ccccc1)Nc1ccccc1F	0%	1%	-6%	3%	74*	32*
Cc1cccc(CSc2ncc(CO)n2C)c1	-26%	-8%	-1%	-5%	17	20*
CC(C)(C)OC(=O)N[C@@H](Cc1ccccc1)c1nnc(S(=O)(=O)Cc2ccccc2)o1	-42%	11%	-132%	.	17	42
O=C(NC(=S)Nc1ccccc1Br)C1CCCC1	5%	0%	5%	-5%	143*	38*
O=C(NCc1cccc(Cl)c1)C1CCCN(c2nn3cc(-c4ccc(F)cc4)nc3s2)C1 (centres undefined)	.	.	.	-3%[15.4 µM]	.	.
O=C(Nc1ccc2c(c1)OCO2)c1c[nH]c(=O)n(-c2ccc(F)cc2)c1=O	-6%	1%	3%	3%	19	16*
Cc1ccc(Cn2cc(S(=O)(=O)c3ccc(C)cc3)c(=O)c3cc(F)c(N4CCCC4)cc32)cc1	.	.	.	-5%	.	.
O=C(c1ccccc1Br)N1CCCC(c2nc(-c3cccs3)no2)C1 (centres undefined)	-12%	-3%	.	2%	114*	36*
Cc1ccc2cc3cc(C(=O)NC4CCCCC4)oc3nc2c1	25%	0%	-2%	-3%	13	17
CCN(CC)c1ccc(/C=N/Nc2cccc(C)c2)c(O)c1	-5%	4%	9%	1%	21	2
CC(=O)N=C(N)Sc1nc2ccccc2[nH]1	-36%	-4%	-2%	3%	67*	48*
COc1ccc(NC(=O)CC2CC3CCC2C3)cn1 (centres undefined)	-9%	-2%	-3%	5%	60	20*
Cn1cccc1C(=O)OCC(=O)c1cc2ccccc2o1	4%	-2%	-26%	-2%	62*	29*
CC1Cc2ccccc2N1C(=O)CN1CCN(S(=O)(=O)c2cccs2)CC1 (centres undefined)	-4%	.	.	10%	.	.
CC(=O)Nc1ccc2sc(C)nc2c1	0%	3%	-1%	-1%	-3	-3
